Seven molecules from PubChem BioAssay (Tox21) can be followed below.

“And” between values parts separate entries of the source, which are not always exact repeats. Identical values can stand only once. Records with an inconclusive call do not appear. A structure can be active in one record and inactive in another. The source made the active and inactive calls. Unless noted, calls come from the whole dose curve; as a rule, active = well fitted curve in the direction sought with a large enough effect in the repeat runs; inconclusive = weak or mixed curves; inactive = no such curve, though single readings can be large; an effect the other way counts as inactive or inconclusive.

A short description of test [1]: qHTS assay to identify small molecule agonists of the androgen receptor (AR) signaling pathway in the presence of an antagonist - cell viability counter screen (AID 1259379). Note: nearly all actives have a fitted effect of over 25% in size. Note: potency is the fitted concentration of half-maximal effect. The essentials:
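Cells: MDA-kb2 (MMTV-luc, AR and GR elements), 3,000/well, 5 hr settle. Added: nilutamide 3.0uM final, then compounds (15 conc.). Incubation: 16 hr, 37C, no CO2. Read-out: CellTiter-Fluor, 1 hr, fluorescence.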
Background: In qHTS, concentration-response curves come from the screen itself.

A short description of test [2]: qHTS assay to identify small molecule agonists of the estrogen receptor beta (ER-beta) signaling pathway - cell viability counter screen (AID 1259380). Note: nearly all actives have a fitted effect of over 30% in size. Note: potency is the fitted concentration of half-maximal effect. The essentials: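 HEK293T ER-beta-UAS-bla; 2% CS-FBS; 6 hr pre-plate, 16 hr cpd at 37C/5% CO2; LiveBLAzer read first, then CellTiter-Glo 30 min RT, luminescence.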
A short description of test [3]: qHTS assay to identify small molecule antagonists of the estrogen receptor beta (ER-beta) signaling pathway - cell viability counter screen (AID 1259382). Note: nearly all actives have a fitted effect of over 55% in size. Note: potency is the fitted concentration of half-maximal effect. The essentials:
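Cells: ER-beta-UAS-bla HEK293T, 2,000/well, 2% CS-FBS, 6 hr settle. Cpd + E2 (1nM final), 16 hr, 37C/5% CO2. Bla FRET substrate 2 hr RT, then CellTiter-Glo 30 min RT, luminescence.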

Test [4] concerns the target Estrogen receptor (Homo sapiens) (UniProt P03372). Put plainly: qHTS assay to identify small molecule agonists of the estrogen receptor alpha (ER-alpha) signaling pathway in the presence of an antagonist (AID 1259383; calls by dose curve; note: top concentration of the series differs between compounds; nearly all actives have a fitted effect of over 15% in size). In outline:
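VM7Luc4E2, endog. ER-alpha + 4×ERE-luc; charcoal-stripped FBS, phenol red-free, 5 d; 24hr plating; +10.0nM ICI-182,780 (final); cpds 15 conc, 22hr, 37C/5% CO2; ONE-Glo luminescence.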

Test [5] in a line: qHTS assay to identify small molecule agonists or antagonists of the thyroid stimulating hormone receptor (TSHR) signaling pathway - wild type cell line counter screen (AID 1259384; calls by dose curve). The essentials: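 Wild-type Hek293 cells, 800/well, 18 h at 37C, then compound with Ro20-1724 for 30 min RT. cAMP by HTRF (cAMP-d2/anti-cAMP cryptate), 1 h RT, fluorescence read. 15 concentrations, triplicates.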

Test [6] deals with Thyrotropin receptor (Homo sapiens) (UniProt P16473). The test can be described thus: qHTS assay to identify small molecule antagonists of the thyroid stimulating hormone receptor (TSHR) signaling pathway (AID 1259385; calls by dose curve; note: nearly all actives have a fitted effect of over 20% in size; note: potency is the fitted concentration of half-maximal effect). In outline: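 TSHR-HEK293 cells (800/well) plated 18 h, then compounds with Ro20-1724 and TSH at 1.5 ng/mL final, 30 min at room temperature. cAMP quantified by HTRF (cAMP-d2/anti-cAMP-cryptate, 1 h); 15 concentrations in triplicate.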

Test [7] is described as follows: qHTS assay to identify small molecule agonists of the estrogen receptor alpha (ER-alpha) signaling pathway in the presence of an antagonist - cell viability counter screen (AID 1259386).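 Note: cells exposed to compounds for 22 h at 37 °C before the viability read; nearly all actives have a fitted effect of over 30% in size.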 Note: potency is the fitted concentration of half-maximal effect. In outline: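 VM7Luc4E2, stripped-serum pre-culture 5 d; 24hr plating; +ICI-182,780 10.0nM final; cpds 15 conc, 22hr, 37C/5% CO2; CellTiter-Fluor added at 21hr, fluorescence 1hr later.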

The target of test [8] is Progesterone receptor (Homo sapiens) (UniProt P06401). The test can be described thus: qHTS assay to identify small molecule agonists of the progesterone receptor (PR) signaling pathway (AID 1346784; calls by dose curve; note: nearly all actives have a fitted effect of over 30% in size). The essentials:
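Agonist mode, quantitative HTS format in a HEK 293T line expressing a UAS-controlled beta-lactamase reporter; 16 hr compound exposure at 37C in 2% charcoal-stripped FBS, then LiveBLAzer B/G FRET fluorescence.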

The nature of test [9]: qHTS assay to identify small molecule antagonists of the progesterone receptor (PR) signaling pathway - cell viability counter screen (AID 1346798). Note: nearly all actives have a fitted effect of over 50% in size. Note: potency is the fitted concentration of half-maximal effect. The essentials:
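Same-well multiplex: after 16 hr at 37C with compound and R5020 stimulation, HEK293T cells carrying a UAS-bla reporter received LiveBLAzer substrate (2 hr RT), then CellTiter-Glo (30 min RT) for luminescent viability.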

A short description of test [10]: qHTS assay to identify small molecule agonists of the progesterone receptor (PR) signaling pathway - cell viability counter screen (AID 1346799; calls by dose curve; note: nearly all actives have a fitted effect of over 45% in size). The essentials: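 Counter screen for cytotoxicity: compound-treated PR-UAS-bla HEK293T cells (16 hr, 37C, 5% CO2) were assayed with CellTiter-Glo, luminescence measured after 30 min at room temperature.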
A short description of test [11]: qHTS assay to identify small molecule antagonists of the TGF-beta/Smad signaling pathway - cell viability counter screen (AID 1346824). Note: nearly all actives have a fitted effect of over 50% in size. In outline:
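SBE-bla HEK 293T cells, incubated overnight, then compound plus 0.25 ng/mL TGF-beta1 (stock added) for 5 hr at 37 C. Viability was read in the same wells by CellTiter-Glo luminescence after 30 min at room temperature.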

A short description of test [12]: qHTS assay to identify small molecule agonists of the TGF-beta/Smad signaling pathway - cell viability counter screen (AID 1346829). Note: nearly all actives have a fitted effect of over 45% in size. Note: potency is the fitted concentration of half-maximal effect. In outline:
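Here the cytotoxicity of library compounds is measured in SBE-bla HEK 293T cells treated for 5 hr, using CellTiter-Glo added to wells already read for the beta-lactamase reporter.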

The nature of test [13]: qHTS assay to identify small molecule agonists of the TGF-beta/Smad signaling pathway (AID 1346859; active = well fitted activation curve with a large enough effect in the signal ratio in the repeat runs, not every such curve was filed as active; the % refers to the signal ratio; note: series mostly up to about 77 µM). In outline:
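Smad-responsive beta-lactamase reporter cells (HEK 293T) received compounds from DMSO stocks after overnight attachment, were incubated 5 hr, then treated 2 hr with FRET substrate before dual-emission fluorescence measurement (405 nm excitation).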

Test [14] deals with Thyrotropin-releasing hormone receptor (Homo sapiens) (UniProt P34981). The test can be described thus: qHTS assay to identify small molecule antagonists of the thyrotropin-releasing hormone receptor (TRHR) signaling pathway (AID 1346877; active = well fitted inhibition curve with a large enough effect in the repeat runs, not every such curve was filed as active; note: series mostly up to about 51 µM). In outline:
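Intracellular calcium fluorescence, read kinetically every second over 3 min, reports TRH-evoked signalling in HEK293 cells carrying TRHR. Test compounds were added 5 min ahead of a 1 nM TRH challenge.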

For test [15] the target is unchanged. Put plainly: qHTS assay to identify small molecule agonists of the thyrotropin-releasing hormone receptor (TRHR) signaling pathway (AID 1346891; calls by dose curve;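 note: HEK293 cells expressing TRHR with calcium dye readout; series mostly up to about 58 µM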). The essentials:
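Agonist-mode calcium mobilisation screen: TRHR-transfected HEK293 cells cultured overnight (18 h), dye-loaded for 2 h at 37 °C, exposed to compounds, and monitored by fluorescence for 3 min.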

The nature of test [16]: Human pregnane X receptor (PXR) small molecule agonists, qHTS cell viability counter screen (AID 1346977). Note: nearly all actives have a fitted effect of over 50% in size. Note: potency is the fitted concentration of half-maximal effect. The essentials:
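Measures live-cell protease fluorescence (CellTiter-Fluor) in PXR-Luc HepG2 cells treated 24hr with compounds at 37C. Cells had 5hr to attach before pin transfer of DMSO solutions.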

The target of test [17] is Estrogen receptor beta (Homo sapiens) (UniProt Q92731). Put plainly: qHTS assay to identify small molecule agonists of the estrogen receptor beta (ER-beta) signaling pathway (AID 1259377; active = well fitted activation curve with a large enough effect in the signal ratio in the repeat runs, not every such curve was filed as active; the % refers to the signal ratio). In outline:
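A UAS-controlled beta-lactamase reporter in ER-beta-UAS-bla HEK293T cells reports receptor activation. Compounds act for 16 hr at 37C in 2% charcoal-stripped serum, and a FRET substrate is read by fluorescence after 2 hours.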

Test [18] shares this target. The test can be described thus: qHTS assay to identify small molecule antagonists of the estrogen receptor beta (ER-beta) signaling pathway (AID 1259378; active = well fitted inhibition curve with a large enough effect in the signal ratio in the repeat runs, not every such curve was filed as active; the % refers to the signal ratio). The essentials:
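ER-beta-UAS-bla HEK293T cells in 2% charcoal-stripped FBS medium treated with compound plus 1nM final 17-beta-estradiol for 16 hr at 37C. Beta-lactamase reporter read by FRET substrate fluorescence after 2 hours at room temperature.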

The target of test [19] is Progesterone receptor (Homo sapiens) (UniProt P06401). Put plainly: qHTS assay to identify small molecule antagonists of the progesterone receptor (PR) signaling pathway (AID 1346795; active = well fitted inhibition curve with a large enough effect in the signal ratio in the repeat runs, not every such curve was filed as active; the % refers to the signal ratio). The essentials: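 HEK293T PR-UAS-bla reporter cells in charcoal-stripped serum (2%) received compound after a 6 hr settling period, followed by R5020 agonist at 1 nM final; 16 hr incubation preceded the FRET substrate step and fluorescence measurement.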
Chain of Progesterone receptor (Homo sapiens) (P06401 whole entry, looked up): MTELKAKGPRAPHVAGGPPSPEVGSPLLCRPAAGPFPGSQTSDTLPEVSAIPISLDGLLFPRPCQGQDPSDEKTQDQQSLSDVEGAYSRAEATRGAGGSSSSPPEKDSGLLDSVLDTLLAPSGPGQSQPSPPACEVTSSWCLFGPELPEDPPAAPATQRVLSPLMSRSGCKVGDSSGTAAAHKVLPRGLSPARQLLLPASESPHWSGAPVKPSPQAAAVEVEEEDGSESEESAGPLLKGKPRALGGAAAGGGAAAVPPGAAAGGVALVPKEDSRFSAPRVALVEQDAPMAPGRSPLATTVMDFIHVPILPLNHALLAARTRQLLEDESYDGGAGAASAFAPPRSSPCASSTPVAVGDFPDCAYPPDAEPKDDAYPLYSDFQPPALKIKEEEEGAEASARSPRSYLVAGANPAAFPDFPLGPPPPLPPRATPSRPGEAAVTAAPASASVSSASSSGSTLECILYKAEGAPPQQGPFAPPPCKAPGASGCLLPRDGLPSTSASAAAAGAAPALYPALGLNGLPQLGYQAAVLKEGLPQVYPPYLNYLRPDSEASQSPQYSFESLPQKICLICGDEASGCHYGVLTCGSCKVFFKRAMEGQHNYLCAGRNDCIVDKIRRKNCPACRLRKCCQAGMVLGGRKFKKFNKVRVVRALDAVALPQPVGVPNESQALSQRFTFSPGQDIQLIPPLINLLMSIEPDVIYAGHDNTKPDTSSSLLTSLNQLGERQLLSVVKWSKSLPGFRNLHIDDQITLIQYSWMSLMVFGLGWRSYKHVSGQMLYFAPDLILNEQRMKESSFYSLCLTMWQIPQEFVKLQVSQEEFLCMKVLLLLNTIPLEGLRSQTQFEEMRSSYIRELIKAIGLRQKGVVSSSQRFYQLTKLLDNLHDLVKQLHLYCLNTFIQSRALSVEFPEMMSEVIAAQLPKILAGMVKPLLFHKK

Chain of Thyrotropin receptor (Homo sapiens) (P16473 whole entry, looked up): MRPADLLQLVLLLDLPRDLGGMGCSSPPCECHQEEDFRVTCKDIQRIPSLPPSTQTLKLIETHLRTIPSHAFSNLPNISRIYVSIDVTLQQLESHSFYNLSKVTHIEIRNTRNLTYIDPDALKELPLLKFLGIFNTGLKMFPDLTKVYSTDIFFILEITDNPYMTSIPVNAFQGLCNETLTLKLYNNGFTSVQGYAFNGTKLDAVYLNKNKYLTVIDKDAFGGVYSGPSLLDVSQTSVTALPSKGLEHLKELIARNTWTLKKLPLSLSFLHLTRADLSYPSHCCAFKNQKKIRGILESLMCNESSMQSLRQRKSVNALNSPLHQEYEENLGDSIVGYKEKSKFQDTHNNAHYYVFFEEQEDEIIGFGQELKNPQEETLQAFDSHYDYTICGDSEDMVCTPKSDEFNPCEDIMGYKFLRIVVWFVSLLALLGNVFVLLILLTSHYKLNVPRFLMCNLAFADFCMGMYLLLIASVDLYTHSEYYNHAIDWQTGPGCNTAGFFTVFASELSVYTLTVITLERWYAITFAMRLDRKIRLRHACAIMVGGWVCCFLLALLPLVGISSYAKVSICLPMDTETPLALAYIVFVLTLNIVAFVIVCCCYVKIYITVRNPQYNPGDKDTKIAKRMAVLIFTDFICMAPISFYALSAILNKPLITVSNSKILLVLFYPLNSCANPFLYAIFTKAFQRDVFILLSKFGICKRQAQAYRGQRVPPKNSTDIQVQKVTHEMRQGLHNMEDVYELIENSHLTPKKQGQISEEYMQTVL
Chain of Estrogen receptor (Homo sapiens) (P03372 whole entry, looked up): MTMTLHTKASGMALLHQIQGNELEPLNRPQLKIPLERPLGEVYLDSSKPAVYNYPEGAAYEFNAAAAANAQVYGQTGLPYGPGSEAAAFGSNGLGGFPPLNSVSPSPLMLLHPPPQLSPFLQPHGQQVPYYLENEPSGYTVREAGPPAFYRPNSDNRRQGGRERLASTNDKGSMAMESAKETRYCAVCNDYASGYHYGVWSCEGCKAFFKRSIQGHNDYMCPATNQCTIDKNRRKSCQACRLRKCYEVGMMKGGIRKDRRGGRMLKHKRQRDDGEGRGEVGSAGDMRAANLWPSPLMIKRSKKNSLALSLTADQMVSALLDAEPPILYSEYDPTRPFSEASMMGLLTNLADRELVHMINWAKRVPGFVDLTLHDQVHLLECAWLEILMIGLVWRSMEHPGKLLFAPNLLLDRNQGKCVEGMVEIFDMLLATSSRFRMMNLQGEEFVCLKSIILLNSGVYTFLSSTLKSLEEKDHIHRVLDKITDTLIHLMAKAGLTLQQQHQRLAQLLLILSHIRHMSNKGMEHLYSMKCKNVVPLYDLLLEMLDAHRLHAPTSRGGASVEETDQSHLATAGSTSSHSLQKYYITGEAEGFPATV
Chain of Thyrotropin-releasing hormone receptor (Homo sapiens) (P34981 whole entry, looked up): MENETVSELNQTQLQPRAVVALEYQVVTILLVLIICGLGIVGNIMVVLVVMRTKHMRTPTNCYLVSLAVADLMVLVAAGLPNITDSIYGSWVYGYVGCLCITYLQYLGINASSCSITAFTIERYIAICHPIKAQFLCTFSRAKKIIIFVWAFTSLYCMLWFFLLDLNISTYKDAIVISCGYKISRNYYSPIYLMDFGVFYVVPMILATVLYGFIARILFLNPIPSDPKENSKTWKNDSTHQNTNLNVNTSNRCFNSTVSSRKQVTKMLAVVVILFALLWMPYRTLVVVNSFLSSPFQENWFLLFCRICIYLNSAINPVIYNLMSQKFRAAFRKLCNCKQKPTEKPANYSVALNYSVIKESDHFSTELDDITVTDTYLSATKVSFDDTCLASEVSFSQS
Chain of Estrogen receptor beta (Homo sapiens) (Q92731 whole entry, looked up): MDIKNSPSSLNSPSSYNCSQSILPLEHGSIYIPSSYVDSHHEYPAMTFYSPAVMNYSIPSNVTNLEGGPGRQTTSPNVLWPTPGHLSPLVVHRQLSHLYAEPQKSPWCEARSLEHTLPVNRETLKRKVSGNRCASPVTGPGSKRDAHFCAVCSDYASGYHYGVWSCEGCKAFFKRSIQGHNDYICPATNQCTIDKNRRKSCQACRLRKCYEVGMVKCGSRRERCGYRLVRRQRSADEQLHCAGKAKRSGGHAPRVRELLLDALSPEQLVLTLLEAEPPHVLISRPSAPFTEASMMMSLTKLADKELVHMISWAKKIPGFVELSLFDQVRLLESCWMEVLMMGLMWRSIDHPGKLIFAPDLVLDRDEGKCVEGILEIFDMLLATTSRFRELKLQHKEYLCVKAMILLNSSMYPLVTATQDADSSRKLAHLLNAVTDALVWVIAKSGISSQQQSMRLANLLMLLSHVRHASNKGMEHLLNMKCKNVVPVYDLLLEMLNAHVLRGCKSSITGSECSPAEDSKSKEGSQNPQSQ

Turning to `Nc1ccc(Cl)cc1`, the Potency entry in test [1], in test [2], in [3], in test [4], in test [5] and in test [6] was “inactive” each time. For the same molecule, the Potency entry in test [7], in test [8], in test [9], in [10], in [11] and in [12] was “inactive” in each case. Further, the Potency result in test [13], in test [14], in [15] and in [16] was “inactive” in each case.

Consider `COP(=O)(OC)OC=C(Cl)Cl`, for which the call in [17] was inactive. The Potency entry in [18], in test [1], in test [2], in [3], in [4] and in test [7] was “inactive” throughout. Further, the Potency entry in [8], in [19], in [9], in [10], in test [11] and in [12] was “inactive” in each case. Also, the Potency result in test [13], in [14], in [15] and in test [16] was “inactive” each time.

`O=C(O)c1nc(Cl)ccc1Cl`: the Potency entry in [1], in [2], in test [3], in test [4], in test [5] and in [6] was “inactive” in each case. For the same molecule, the Potency result in test [7], in [8], in test [19], in test [9], in test [10] and in test [11] was “inactive” each time. The Potency result in test [12], in test [13] and in [16] was “inactive” in each case.

With `CC(Cl)(Cl)C(=O)O`, the result in test [17] was inactive. In addition, the Potency entry in test [18], in test [1], in [2], in [3], in [4] and in test [5] was “inactive” in each case. In addition, the Potency result in test [6], in test [7], in [8], in test [19], in [9] and in [10] was “inactive” in each case. Further, the Potency entry in [11], in [12], in test [13] and in test [16] was “inactive” each time.

Take `CCCn1cc[n+](C)c1`: the Potency entry in [1], in [2], in [3], in test [5], in [6] and in [7] was “inactive” each time. In addition, the Potency result in [8], in test [19], in test [9], in test [10], in test [11] and in test [12] was “inactive” in each case. Also, the Potency result in [13], in test [14], in [15] and in test [16] was “inactive” throughout.

As for `CCOP(=S)(OCC)Oc1ccc2c(C)c(Cl)c(=O)oc2c1`, the result in test [17] was inactive. The Potency entry in test [1], in test [2], in test [3], in test [5], in test [6] and in test [7] was “inactive” throughout. Besides, the Potency result in [8], in [10], in [11], in [12], in test [14] and in [15] was “inactive” each time. The Potency entry in test [16] is “inactive”.

`CCCCCCCCCCCCCC[P+](CCCCCC)(CCCCCC)CCCCCC`: the Potency is 9.73 µM (active) and 24.5 µM (active) and 2.43 µM (active) in [1]; 12.2 µM (active) and 27.5 µM (active) in test [2]; 13.7 µM (active) and 27.5 µM (active) and inactive in test [3]; 68.9 µM (active) and 69.1 µM (active) and inactive in [6]; 9.73 µM (active) and 21.9 µM (active) and 6.85 µM (active) in [7]; 30.8 µM (active) in test [9]. Besides, the Potency in test [12] is 15.6 µM (active) and 24.7 µM (active) and inactive; in [16], 3.87 µM (active) and 6.16 µM (active) and 1.72 µM (active). The Potency result in test [4], in [5], in [8], in test [19] and in test [13] was “inactive” in each case.
